Read-out in experiment [1]: Collagen III, COL3A1 (gene 1281)
Description: BSK_MyoF_CollagenIII: BioMAP Diversity Plus: MyoF Assay for Collagen III Biomarker Activity (AID 2284239). Conditions: primary human lung fibroblasts. The procedure, abridged:
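ELISA read-out of collagen III from human lung fibroblasts after 24 h of chemical treatment. The DMSO control served as negative control and baseline, with values fitted in the positive direction.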

Read-out in experiment [2]: Interleukin 17F (IL17F), IL17F (gene 112744)
Description: BSK_BT_xIL17F: BioMAP Diversity Plus: BT Assay for Interleukin 17F (IL17F) Biomarker Activity (AID 2284243). Conditions: primary human B cells with PBMC. The procedure, abridged: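 Compound was added to co-cultures of human B cells and PBMC. After 24 hours, IL-17F released into the medium was measured with LumineX xMAP technology. Responses were then fitted upward relative to DMSO.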

Read-out in experiment [3]: Interleukin 2 (IL2), IL2 (gene 3558)
Put plainly: BSK_BT_xIL2: BioMAP Diversity Plus: BT Assay for Interleukin 2 (IL2) Biomarker Activity (AID 2284245). Conditions: primary human B cells with PBMC. The procedure, abridged:
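Secreted interleukin-2 from human B cell/PBMC co-cultures, measured 24 h post-dosing by Luminex multiplex immunoassay. Upward-direction curve fitting against DMSO baseline.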

Read-out in experiment [4]: Basic fibroblast growth factor (bFGF), FGF2 (gene 2247)
Put plainly: BSK_MyoF_bFGF: BioMAP Diversity Plus: MyoF Assay for Basic fibroblast growth factor (bFGF) Biomarker Activity (AID 2284246). Conditions: primary human lung fibroblasts. The procedure, abridged: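 In this multiplexed cell system, lung fibroblasts (human primary) receive test chemical for 24 h before ELISA detection of bFGF; DMSO defines baseline and the analysis direction is positive.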

Read-out in experiment [5]: Collagen IV, COL4A1 (gene 1282)
Put plainly: BSK_MyoF_CollagenIV: BioMAP Diversity Plus: MyoF Assay for Collagen IV Biomarker Activity (AID 2284247). Conditions: primary human lung fibroblasts. The procedure, abridged:
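Activity is scored as a signal increase over DMSO in an ELISA for Collagen IV, measured on human lung fibroblasts at 24 h after chemical treatment. Cytotoxicity is checked in parallel cultures by sulforhodamine B total-protein staining.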

Read-out in experiment [6]: Plasminogen activator inhibitor-1 (PAI1), SERPINE1 (gene 5054)
Put plainly: BSK_MyoF_PAI1: BioMAP Diversity Plus: MyoF Assay for Plasminogen activator inhibitor-1 (PAI1) Biomarker Activity (AID 2284256).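 As to outcome: PAI-1 protein level measured by ELISA in fibroblast cultures; PAI-1 read 24 h after compound addition.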 Conditions: primary human lung fibroblasts. The procedure, abridged: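 Primary human lung fibroblasts are dosed and incubated 24 h. PAI-1 is then measured by ELISA, while parallel cultures undergo SRB staining for overt cytotoxicity. Increases over DMSO define activity.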

Read-out in experiment [7]: Actin alpha 1 (ACTA1), ACTA1 (gene 58)
Put plainly: BSK_MyoF_ACTA1: BioMAP Diversity Plus: MyoF Assay for Actin alpha 1 (ACTA1) Biomarker Activity (AID 2284244). Conditions: primary human lung fibroblasts. The procedure, abridged: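 Measured by ELISA: alpha-smooth muscle actin in human primary lung fibroblasts 24 h after dosing, with DMSO as baseline and upward signal change as the fitted direction.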

Read-out in experiment [8]: Monokine induced gamma interferon (MIG), CXCL9 (gene 4283)
Put plainly: BSK_KF3CT_MIG: BioMAP Diversity Plus: KF3CT Assay for Monokine induced gamma interferon (MIG) Biomarker Activity (AID 2284248). Conditions: primary human keratinocytes with fibroblasts. The procedure, abridged:
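KF3CT system: keratinocyte/fibroblast co-culture, 24 h post-dose, MIG by ELISA; activity vs DMSO, positive fitting direction.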

Read-out in experiment [9]: Vascular cell adhesion molecule 1 (VCAM1), VCAM1 (gene 7412)
Put plainly: BSK_BF4T_VCAM1: BioMAP Diversity Plus: BF4T Assay for Vascular cell adhesion molecule 1 (VCAM1) Biomarker Activity (AID 2284249). Conditions: primary human bronchial epithelial cells with fibroblasts. The procedure, abridged:
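Human bronchial epithelial cell and dermal fibroblast co-culture exposed 24 h. VCAM-1 measured by ELISA; parallel SRB total-protein staining for cytotoxicity. Fitted in positive direction relative to DMSO.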

Read-out in experiment [10]: Collagen I, COL1A1 (gene 1277)
Put plainly: BSK_hDFCGF_CollagenI: BioMAP Diversity Plus: hDFCGF Assay for Collagen I Biomarker Activity (AID 2284250). Conditions: primary human foreskin fibroblasts. In a few lines:
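Cells were primary human foreskin fibroblasts treated for 24 h. Collagen I levels were then determined by ELISA and compared against DMSO controls.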

Read-out in experiment [11]: Interferon-inducible T-cell alpha chemoattractant (ITAC), CXCL11 (gene 6373)
Put plainly: BSK_hDFCGF_ITAC: BioMAP Diversity Plus: hDFCGF Assay for Interferon-inducible T-cell alpha chemoattractant (ITAC) Biomarker Activity (AID 2284251). Conditions: primary human foreskin fibroblasts. In a few lines:
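ELISA readout of I-TAC after 24 h chemical exposure; human dermal foreskin fibroblast primary cells. Positive-direction fitting vs DMSO baseline. Parallel SRB total-protein staining (0.1% SRB after 10% TCA fixation, 560 nm) flags cytotoxicity.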

Read-out in experiment [12]: Plasminogen activator inhibitor-1 (PAI1), SERPINE1 (gene 5054)
Put plainly: BSK_KF3CT_PAI1: BioMAP Diversity Plus: KF3CT Assay for Plasminogen activator inhibitor-1 (PAI1) Biomarker Activity (AID 2284252). Conditions: primary human keratinocytes with fibroblasts. In a few lines:
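Signal is PAI-1 detected by ELISA in a human skin-derived keratinocyte/fibroblast co-culture, 24 h after dosing; DMSO served as negative control and baseline.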

Read-out in experiment [13]: Monocyte Chemoattractant Protein-1 (MCP1), CCL2 (gene 6347)
Put plainly: BSK_IMphg_MCP1: BioMAP Diversity Plus: IMphg Assay for Monocyte Chemoattractant Protein-1 (MCP1) Biomarker Activity (AID 2284253). Conditions: primary human endothelial cells with macrophages. The procedure, abridged:
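Human venular endothelial cells co-cultured with macrophages; MCP-1 measured by ELISA 24 hours post-dose and fitted against DMSO. Cytotoxicity monitored by SRB total-protein staining in parallel cultures.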

Read-out in experiment [14]: Interleukin-8 (IL8), CXCL8 (gene 3576)
Description: BSK_KF3CT_IL8: BioMAP Diversity Plus: KF3CT Assay for Interleukin-8 (IL8) Biomarker Activity (AID 2284254). Conditions: primary human keratinocytes with fibroblasts. The procedure, abridged: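 Chemicals were added to co-cultured human keratinocytes and foreskin fibroblasts, incubated 24 h, then IL-8 was quantified by ELISA. Cytotoxicity was tracked by sulforhodamine B total-protein staining in parallel cultures.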

Read-out in experiment [15]: Macrophage Inflammatory Protein-1 Alpha (MIP1a), CCL3 (gene 6348)
Put plainly: BSK_IMphg_MIP1a: BioMAP Diversity Plus: IMphg Assay for Macrophage Inflammatory Protein-1 Alpha (MIP1a) Biomarker Activity (AID 2284255). Conditions: primary human endothelial cells with macrophages. In a few lines: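 Co-culture of human venular endothelial cells and macrophages exposed to compounds for 24 h; MIP-1a measured by ELISA relative to DMSO. Cytotoxicity assessed in parallel cultures by sulforhodamine B total-protein staining at 560 nm.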

Read-out in another experiment: CD69, CD69 (gene 969)
Description: BSK_IMphg_CD69: BioMAP Diversity Plus: IMphg Assay for CD69 Biomarker Activity (AID 2284257). Conditions: primary human endothelial cells with macrophages. In a few lines:
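Human venular endothelial cells co-cultured with macrophages; CD69 quantified by ELISA 24 h after compound addition. Activity fitted in the positive direction relative to DMSO baseline; cytotoxicity tracked in parallel cultures via SRB total-protein staining.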

Read-out in experiment [16]: Eotaxin 3, CCL26 (gene 10344)
Put plainly: BSK_BF4T_Eotaxin3: BioMAP Diversity Plus: BF4T Assay for Eotaxin 3 Biomarker Activity (AID 2284258). Conditions: primary human bronchial epithelial cells with fibroblasts. The procedure, abridged: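 Co-culture of human bronchial epithelial cells and dermal fibroblasts, exposed to chemicals for 24 h versus DMSO. Eotaxin-3 quantified by ELISA; cytotoxicity checked in parallel cultures by sulforhodamine B total-protein staining.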

The results in this text go back to PubChem BioAssay (EPA / NIEHS).

Values joined by “and” are separate entries in the source; they are usually repeats but may differ in a detail not shown here. Identical values can stand only once. More than one record can exist for a structure, and the calls need not agree. Active and inactive are the calls of the source. The calls were made as follows: active = hit-call score of the fitted dose curve at least 0.9, where 1 is the maximum; inactive = score below 0.9.

The term AC50 denotes the midpoint of the concentration-response curve, whichever way the signal moves.

Turning to `CCCCCCC=O`, the outcome in experiment [1], in experiment [2], in experiment [3], in experiment [4], in experiment [5] and in experiment [6] was inactive.

With `CCCCCCCCC(CO)CCCCCC` (configuration not stated), the result in experiment [1], in experiment [2], in [7], in experiment [3], in experiment [4] and in experiment [5] was inactive. For the same compound, the result in [6] was inactive.

Consider `CC1=CC=C(C(C)C)CC1`, for which the result in [1], in experiment [2], in [3], in experiment [4], in experiment [5] and in experiment [6] was inactive.

As for `COc1ccc(C(=O)/C(Br)=C\C(=O)O)cc1`, the concentration at half-maximal activity (AC50) in experiment [1] was 20 µM (active); in [2], 26.5 µM (active) and 30.2 µM (active); in experiment [7] it was 28 µM (active) and 30.3 µM (active); in experiment [3], 23.2 µM (active) and 20 µM (active). The outcome in [1], in [4], in experiment [5] and in experiment [6] was inactive.

With `CC(C)CCCCCOC(=O)CS`, the result in experiment [1], in [2], in experiment [7], in experiment [3], in experiment [4] and in experiment [5] was inactive. Besides, in experiment [6], the outcome was inactive.

Turning to `C[N+](C)(C)CCCNS(=O)(=O)C(F)(F)C(F)(F)C(F)(F)C(F)(F)C(F)(F)C(F)(F)C(F)(F)C(F)(F)F`, the half-maximal activity concentration (AC50) was 48.8 µM (active) and 50.1 µM (active) in experiment [1]; 22.5 µM (active) and 21.6 µM (active) in experiment [2]; 33.6 µM (active) and 31.3 µM (active) in experiment [7]; 32.6 µM (active) and 21.5 µM (active) in experiment [3]; 46.9 µM (active) and 47.2 µM (active) in [4]; 48.9 µM (active) in experiment [5]. The concentration at half-maximal activity (AC50) in experiment [11] is 47.1 µM (active) and 49.6 µM (active); in experiment [12] it was 46.1 µM (active); in experiment [15], 50.5 µM (active) and 56.9 µM (active); in [6] it was 21.9 µM (active); with CD69, CD69 (gene 969), 8.01 µM (active). Moreover, the result in experiment [5], in experiment [8], in [9], in experiment [10], in [12] and in experiment [13] was inactive. The outcome in experiment [14] is “inactive”; in experiment [6], “inactive”; in the experiment with CD69, CD69 (gene 969) it was “inactive”; in experiment [16] it was “inactive”.

Consider `COc1ccc(C(=O)c2ccccc2)c(O)c1`, for which the result in experiment [1], in experiment [2], in experiment [3], in experiment [4], in [5] and in experiment [6] was inactive.

`C=CC(=O)NCOCCCC`: the result in experiment [1], in experiment [2], in experiment [3], in [4], in experiment [5] and in experiment [6] was inactive.

On to `C=CC(=O)NC(C)(C)C`, for which the outcome in [1], in experiment [2], in experiment [3], in experiment [4], in experiment [5] and in [6] was inactive.

In the case of `COC(OC)(C(=O)c1ccccc1)c1ccccc1`, the result in experiment [1], in [2], in experiment [7], in experiment [3], in [4] and in experiment [5] was inactive. Moreover, in [6], the outcome was inactive.

Regarding `CC1(C)CC(O)CC(C)(C)N1[O]`, the result in experiment [1], in [2], in [3], in experiment [4], in experiment [5] and in experiment [6] was inactive.

Take `Oc1ccc(/C=C/c2cc(O)cc(O)c2)cc1`: the result in [1], in experiment [3], in experiment [4], in experiment [5] and in experiment [6] was inactive. In addition, the half-maximal activity concentration (AC50) in [2] was 23.9 µM (active).
